Measurements from PubChem BioAssay (NCI).
Values joined by “and” are separate entries in the source; they are usually repeats but may differ in a detail not shown here. Equal entries are not always repeated. The panel holds about 83,000 compounds, 20% with a hit somewhere; the sample as a whole holds those more often.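 Negative percent growth values reflect cell death: -40 means 40% of the cells present at the start died, and -100 means all died.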 A number with no mark means an inactive call. Active and inactive are the calls of the source.

What follows are molecules tested on MCF7 breast (assay: NCI-60 one-dose screen, 48 h (100 = growth as untreated, 0 = no growth, -100 = all killed)). Conditions: 10 µM unless noted.
Method: Growth inhibition of the MCF7 human tumor cell line is measured as a screen for anti-cancer activity. Cells are grown in 96 well plates and exposed to the test compound for 48 hours. Compounds are tested at a single concentration, which is 10^-5 M for most compounds. The reported endpoint is percent growth (GI% or GIPRCNT), where numbers from 0 - 100% represent growth inhibition, and numbers from -100% - 0 represent cell death. For example, a value of 40 represents 60% growth inhibition. A value of 0 means no net growth occurred over the course of the experiment. A value of -40 indicates 40% of cells at the beginning of the experiment died by the end of the experiment. A value of -100 means all cells are dead at the end of the experiment.
NCI-60 Human Tumor Cell Lines Screen was performed using the standard one-dose NCI protocol, which is described in more detail at https://dtp.cancer.gov/discovery_development/nci-60/default.htm.
Compounds with GIPRCNT values below 10 were considered active. Activity score was based on GIPRCNT using the following formula: […]
Score is 0 for GIPRCNT values of 100 or above, 50 for GIPRCNT values of 0, and 100 for GIPRCNT values of -100.

SMILES	growth
CCC[CH2][Sn]1([CH2]CCC)[O]C(=O)c2cccc([N+](=O)[O-])c2C(=O)[O]1	-99% (active)
Cc1ccc(C(=O)C2CN(C)CCC2(O)c2ccc(C)cc2)cc1 (stereo not given)	98.1%
N#Cc1ncc(/N=C/c2ccc(N(CCCl)CCCl)cc2)s1	48.7%
COc1cc(C2(C#N)CCN(C)CC2)cc(OC)c1OC	95.7%
CCOC(=O)Nc1cc(Cl)c([N+](=O)[O-])c(NC(=O)OCC)n1	51.4%
O=[N+]([O-])c1ccccc1N1CCNCC1	105%
Nc1nc(N)c(-c2ccc(Cl)c(Cl)c2)c(/C=C/c2ccc(S(=O)(=O)F)cc2)n1	73.5%
COc1cc(C2=NN(c3ccccc3)C(c3sc(N(CCCl)CCCl)nc3Cl)C2)cc(OC)c1OC (stereo not given)	86.6%
CCC1([N+](=O)[O-])COP(=O)(NCc2cccnc2)OC1 (stereo not given)	115%
O=C(CCc1ccco1)NC1CCN(CC2(c3ccc(Cl)cc3)CCC2)CC1	2.88% (active)
Cc1ccc2oc(=O)c3c(c2c1)OC(N)=C(C#N)C3c1ccco1 (stereo not given)	93.8%
COc1cc(/C=C\c2cc(OC)c(OC)c(OC)c2)cc(N/C=C\C(=O)c2ccc(OC(F)(F)F)cc2)c1OC	17.2%
CN(C)P1(N(C)C)=NP(N(C)C)(N(C)C)=NP(N(C)C)(N(C)C)=N1	95.4%
OC1CCCCC1N1CCC(c2ccccc2)CC1 (stereo not given)	94.1%
CC[C@H](C)[C@H](NC(=O)Nc1ccccc1)C(=O)N(C)[C@H](C[C@@H](OC(C)=O)c1nc(C(=O)N[C@@H](Cc2ccccc2)C[C@H](C)C(=O)OC)cs1)C(C)C	12.4%
OB([O][Hg][c]1ccccc1)[O][Hg][c]1ccccc1	-39.4% (active)
O=C(Nc1ccc(S(=O)(=O)F)cc1)Oc1ccccc1	91.6%
CNC(=O)Oc1cccc(OC)c1	101%
O=[As]c1ccc(C(=O)c2ccc(Oc3ccccc3)cc2)cc1 (stereo not given)	-48.6% (active)
ClCCN(CCCl)c1ccc(C=NCCc2c[nH]c3ccccc23)cc1	56%

SMILES	growth
COc1ccc(OC)c(/C=C(/C)[N+](=O)[O-])c1	6.58% (active)
C[C@]12CCc3sc(-c4ccc(Cl)cc4)nc3C1=CC[C@@H]1[C@@H]2CC[C@]2(C)C(=O)CC[C@@H]12	24.4%
CC1(C)N=C(N)N=C(N)N1c1ccc(CCC(=O)Nc2cccc(S(=O)(=O)F)c2)cc1	54.6%
Cc1cc(N(CCCl)CCCl)ccc1C=Nc1ccc2ccccc2c1	40%
O=C1NC(=O)C(CCC(=O)c2cccc3ccccc23)C(=O)N1	91% [100 µM] and 51.9% [100 µM]
O=C(C(=O)N1CCCC1)c1cn(CCCCCn2cc(C(=O)C(=O)N3CCCC3)c3ccccc32)c2ccccc12	86.6%
O=S(=O)(F)c1ncnc2nc[nH]c12	84.1%
COc1ccc(C2=NN(c3ccccc3)C(c3sc(N(CCCl)CCCl)nc3Cl)C2)cc1 (stereo not given)	87.3%
S=P(NC1CCCCC1)(N1CC1)N1CC1	89%
O=[N+]([O-])c1cccc([As]=[As]c2cccc([N+](=O)[O-])c2)c1 (stereo not given)	-53.6% (active)
CCCCOC(=O)c1ccccc1C(=O)O.CCCCOC(=O)c1ccccc1C(=O)O.[Cu+2]	98.3%
CCCCCN(CCCCC)CC(O)c1ccc(C)c(Cl)c1 (stereo not given)	95.5%
CC1COC(=O)C1 (stereo not given)	93.8%
O=C(CCF)c1ccc(O)cc1	101%
O=C(/C=C/c1ccccc1)N[C@@H](CO)Cc1cnc[nH]1	98.7%
C[C@]12CCC(=O)CC1CC[C@@H]1C2CC[C@@]2(C)C1CC[C@@H]2OC(=O)CC[Se][Se]CCC(=O)O[C@H]1CCC2[C@@H]3CCC4CC(=O)CC[C@]4(C)C3CC[C@@]21C (stereo not given in full)	80.8%
COc1ccc(C(=O)c2ccc([As]=O)cc2)cc1 (stereo not given)	-20.3% (active)
CCOc1ccc(C(O)CN(C)Cc2ccccc2)cc1Cl (stereo not given)	98.6%
CC(=O)[O][Hg][CH2]C1(C)COC(C)([CH2][Hg][O]C(C)=O)CO1 (stereo not given)	-81.1% (active)
NC(Cc1ccc(O)cc1)C(=O)N/N=C/c1ccc(N(CCCl)CCCl)cc1 (stereo not given)	54.5%
